From PubChem BioAssay (NCATS)
Where “and” joins values, the source holds several entries; their conditions need not be identical. Equal values may be shown once. Calls of active or inactive are those of the source. Unless noted, calls follow the shape of the full dose curve.

Legend:
[1] = target: Estrogen receptor (Homo sapiens) (UniProt P03372); assay: qHTS assay for small molecule antagonists of estrogen receptor alpha signaling (AID 588513; active = well fitted curve in the direction sought with a large enough effect in the signal ratio, with a control signal flat, not every such curve was filed as active; inconclusive = small, poorly fitted or top-dose-only effect, or effect the other way, or a change in a side signal; inactive = no such curve, though single readings can be large or run the other way; the % refers to the signal ratio; also: potency is read from the fitted curve at half-maximal effect)
Method in brief: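 Antagonist-mode qHTS in ER-alpha-UAS-bla HEK 293 cells: compound titration, 0.5nM estradiol for 18 h, CCF4 fluorescence, Hill-derived IC50.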

[2] = target: Estrogen receptor (Homo sapiens) (UniProt P03372); assay: qHTS assay for small molecule agonists of estrogen receptor alpha signaling (AID 588514);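 also: 0% = vehicle only and 100% = reference agonist; nearly all actives have a fitted effect of over 70% in size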
Method in brief: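 ER-alpha-UAS-bla GripTite HEK293 cells, 5000/well in 2% charcoal/dextran-stripped FBS medium, treated with compound titrations 18 h at 37 C. CCF4 beta-lactamase read by fluorescence after 2 h RT; normalised to 20 nM 17-beta-estradiol (100%) and DMSO (0%), Hill fit for EC50 and efficacy.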

[3] = target: Peroxisome proliferator-activated receptor gamma (Homo sapiens) (UniProt P37231); assay: qHTS assay for small molecule agonists of peroxisome proliferator-activated receptor gamma signaling (AID 588536; active = well fitted curve in the direction sought with a large enough effect in the signal ratio, with a control signal flat, not every such curve was filed as active; inconclusive = small, poorly fitted or top-dose-only effect, or effect the other way, or a change in a side signal; inactive = no such curve, though single readings can be large or run the other way; the % refers to the signal ratio;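 also: 0% = DMSO basal wells and 100% = rosiglitazone at 2 µM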)
Method in brief: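 HEK293 UAS-bla reporter line, 1% charcoal/dextran FBS; titration, 16 h, 37 C; CCF4 loading 2 h RT; fluorescence 460/530 nm. Normalized to rosiglitazone 2 uM = 100%, DMSO = 0%.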

[4] = target: Vitamin D3 receptor (Homo sapiens) (UniProt P11473); assay: qHTS assay for small molecule antagonists of vitamin D receptor signaling (AID 588541);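 also: receptor activated by calcitriol during compound treatment; series mostly up to about 77 µM; % is scaled to controls: 0 for no effect and ±100 for the full control effect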
Method in brief: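 VDR-UAS-bla HEK293T cells in 2% charcoal-stripped FBS were stimulated with 1-alpha,25-dihydroxyvitamin D3 (3 nM final) plus compound for 16 h at 37 C. The beta-lactamase CCF4 readout was normalized to 50 nM agonist and DMSO, and Hill fits gave IC50.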

[5] = target: Retinoic acid receptor RXR-alpha (Homo sapiens) (UniProt P19793); assay: qHTS assay for small molecule agonists of retinoid X receptor alpha signaling (AID 588544); also: potency is read from the fitted curve at half-maximal effect;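 as to activation: 0% = DMSO basal wells and 100% = reference agonist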
[6] = target: Thyroid hormone receptor beta (Homo sapiens) (UniProt P10828); assay: qHTS assay for small molecule agonists of thyroid hormone receptor beta signaling (AID 588545);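 also: 0% = DMSO only and 100% = 10 nM T3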
Method in brief: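 TR-UAS-bla GripTite HEK 293 cells (2500/well, medium with 2% charcoal/dextran FBS) were treated in agonist mode for 18 h at 37 C, titrated. Beta-lactamase was read by CCF4 ratio after 2 h; normalized to 10 nM T3 (100%) and DMSO, Hill-fitted for EC50 and efficacy.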

[7] = qHTS assay for small molecule antagonists of retinoid X receptor alpha signaling (AID 588546; active = well fitted inhibition curve with a large enough effect in the signal ratio, with a control signal flat, not every such curve was filed as active; inconclusive = small, poorly fitted or top-dose-only effect, or effect the other way, or a change in a side signal; inactive = no such curve, though single readings can be large or run the other way; the % refers to the signal ratio;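 also: cells stimulated with 9-cis-retinoic acid as agonist; % is scaled to controls: 0 for no effect and ±100 for the full control effect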); conditions: HEK293T RXRa-UAS-bla, beta-lactamase ratio, antagonist mode; measured here: W530 green channel, cytotoxicity proxy
Method in brief: (§1)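 Beta-lactamase reporter inhibition, read as CCF4 fluorescence ratio (ex 405, em 460/530 nm) after 2 h at RT. HEK293T UAS-bla cells, 2500/well, were stimulated with 9-cis-RA at 500 or 100 nM final alongside test compound for 18 h at 37 C.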

[8] = target: Retinoic acid receptor RXR-alpha (Homo sapiens) (UniProt P19793); assay: as above; conditions: HEK293T RXRa-UAS-bla, beta-lactamase ratio, antagonist mode
Method in brief: as §1

[9] = qHTS assay for small molecule activators of the p53 signaling pathway (AID 651743; active = well fitted activation curve with a large enough effect in the signal ratio, not every such curve was filed as active; inconclusive = small, poorly fitted or top-dose-only effect, or a change in a side signal; the % refers to the signal ratio; also: potency is read from the fitted curve at half-maximal effect; as to activation: series mostly up to about 92 µM; % of control where 0% means no effect); conditions: HCT-116 p53RE-bla, beta-lactamase FRET ratio, 16 h; activation: stronger effect = higher value
Method in brief: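 p53RE-bla HCT-116 cells carrying a beta-lactamase reporter under p53 response elements were exposed to compounds for 16 hours at 37 C. Reporter activity read as fluorescence after 2 hours at room temperature with LiveBLAzer B/G FRET substrate.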

[10] = qHTS assay for small molecule activators of the nuclear factor-kappa B (NF-kB) signaling pathway (AID 651749; active = well fitted activation curve with a large enough effect in the signal ratio; inconclusive = small, poorly fitted or top-dose-only effect, or a change in a side signal; the % refers to the signal ratio; also: series mostly up to about 77 µM; % of control where 0% means no effect); conditions: NF-kB-bla ME-180 cells, beta-lactamase FRET ratio, 16 h; activation: stronger effect = higher value
Method in brief: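 NF-kB-bla ME-180 cells carrying a beta-lactamase reporter under an NF-kB response element, 2,000 cells/well, exposed to compound for 16 hr at 37C; FRET-based beta-lactamase fluorescence read-out of pathway activation.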

[11] = qHTS assay for environmental chemicals that activate the Aryl hydrocarbon Receptor (AhR) signaling pathway (AID 651777; active = well fitted curve in the direction sought with a large enough effect; inconclusive = small, poorly fitted or top-dose-only effect, or another doubt; inactive = no such curve, though single readings can be large; an effect the other way counts as inactive or inconclusive; also: % of control where 0% means no effect; nearly all actives have a fitted effect of over 15% in size); conditions: 1A2-DRE human hepatoma cells, luciferase, 24 h; activation: stronger effect = higher value
Method in brief: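 Following a 24 hr incubation with test chemicals at 37 C and 5% CO2, 1A2-DRE human hepatoma cells received One-Glo reagent; after 30 min at room temperature, luciferase output reflected CYP1A2 induction via AhR.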

[12] = target: Peroxisome proliferator-activated receptor alpha (Homo sapiens) (UniProt Q07869); assay: qHTS assay for small molecule agonists of the peroxisome proliferator-activated receptor alpha (PPARalpha) signaling pathway (AID 651778; active = well fitted curve in the direction sought with a large enough effect; inconclusive = small, poorly fitted or top-dose-only effect, or another doubt; inactive = no such curve, though single readings can be large; an effect the other way counts as inactive or inconclusive; also: % of control where 0% means no effect); conditions: PathHunter PPARalpha complementation, chemiluminescence, 6 h; max response: stronger effect = higher value
Method in brief: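 Enzyme-fragment complementation assay in which ligand-bound PPARalpha translocates and forms an active enzyme that generates chemiluminescence. Cells were plated overnight, exposed to compound for 6 hr at 37 C, and then given detection reagent for 60 min at room temperature.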

[13] = qHTS assay for small molecule agonists of the antioxidant response element (ARE) signaling pathway measured by Nrf2-dependant transcriptional activity - cell viability counter screen (AID 720653; active = well fitted curve in the direction sought with a large enough effect in the repeat runs; inconclusive = weak or mixed curves; inactive = no such curve, though single readings can be large; an effect the other way counts as inactive or inconclusive; also: % is scaled to controls: 0 for no effect and ±100 for the full control effect); conditions: ARE-bla HepG2 viability, CellTiter-Glo ATP luminescence, 16 h; max response: stronger effect = lower value
Method in brief: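 ARE-bla HepG2 cells treated with compounds for 16 h at 37C; this counter screen measures viability as intracellular ATP by CellTiter-Glo luminescence after 30 min at room temperature.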

[14] = qHTS assay for cell viability of HEK293 cells (AID 743288; active = well fitted curve in the direction sought with a large enough effect; inconclusive = small, poorly fitted or top-dose-only effect, or another doubt; inactive = no such curve, though single readings can be large; an effect the other way counts as inactive or inconclusive; also: % is scaled to controls: 0 for no effect and ±100 for the full control effect; nearly all actives have a fitted effect of over 50% in size); conditions: ATP luminescence (CellTiter-Glo), 18 h; max response: stronger effect = lower value
Method in brief: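 Luminescent ATP quantitation served as the viability read-out. Cells (parental HEK293, 2,000/well) received compounds after at least 5 h at 37 C and were exposed for 18 h before a 30 min room-temperature reagent step.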

[15] = qHTS assay for cell viability of the p53RE-bla HCT-116 cell line (AID 743292; active = well fitted curve in the direction sought with a large enough effect; inconclusive = small, poorly fitted or top-dose-only effect, or another doubt; inactive = no such curve, though single readings can be large; an effect the other way counts as inactive or inconclusive; also: % is scaled to controls: 0 for no effect and ±100 for the full control effect; nearly all actives have a fitted effect of over 55% in size)
Method in brief: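 After plating at 4,000 cells per well and a 5 h rest at 37 C, HCT-116 cells carrying p53RE-bla received test chemicals in DMSO. Sixteen hours later at 37 C, CellTiter-Glo was added and luminescence recorded following 30 min at room temperature.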

[16] = target: Nuclear receptor subfamily 1 group I member 2 (Rattus norvegicus) (UniProt Q9R1A7); assay: qHTS assay for small molecule activators of the rat pregnane X receptor (rPXR) signaling pathway (AID 651751; call rule not given here; also: 0% is about no effect); conditions: rPXR reporter cells, luciferase (One-Glo), 24 h
[17] = target: Glucocorticoid receptor (Homo sapiens) (UniProt P04150); assay: qHTS assay for small molecule agonists of glucocorticoid receptor signaling (AID 588532; active = well fitted curve in the direction sought with a large enough effect in the signal ratio, with a control signal flat; inconclusive = small, poorly fitted or top-dose-only effect, or a change in a side signal; inactive = no such curve, though single readings can be large or run the other way; the % refers to the signal ratio;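 also: 100% = dexamethasone at 0.1 µM and 0% = DMSO only wells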); conditions: HeLa MMTV-bla, beta-lactamase ratio, agonist, 18 h; activation: stronger effect = higher value, percent of dexamethasone control, DMSO zero
Method in brief: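 MMTV-bla HeLa beta-lactamase reporter cells in 1% charcoal/dextran FBS medium, compounds up to 92 uM for 18 h at 37 C, CCF4 readout; normalized to 0.1 uM dexamethasone (100%), EC50 and efficacy from Hill fits.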

[18] = target: Vitamin D3 receptor (Homo sapiens) (UniProt P11473); assay: qHTS assay for small molecule agonists of vitamin D receptor signaling (AID 588543);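 also: 0% = DMSO basal and 100% = reference agonist control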
Method in brief: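 Measured: β-lactamase reporter activity (CCF4, 405 nm excitation, 460/530 nm emission) in HEK293T VDR-UAS-bla cells after 16 h compound exposure at 37 °C. Normalization against 50 nM 1α,25-dihydroxyvitamin D3 and DMSO; Hill-fit EC50.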

[19] = qHTS assay for small molecule agonists of the antioxidant response element (ARE) signaling pathway measured by Nrf2-dependant transcriptional activity (AID 720636; active = well fitted curve in the direction sought with a large enough effect in the repeat runs; inconclusive = weak or mixed curves; inactive = no such curve, though single readings can be large; an effect the other way counts as inactive or inconclusive;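 also: HepG2 cells with an ARE-driven luciferase reporter; % of control where 0% means no effect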)
Method in brief: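 ONE-Glo luminescence, read 30 min after reagent addition at room temperature, reflected ARE reporter activity in HepG2 cells that had been incubated with compound for 16 hr at 37 C in 1% dialyzed FBS.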

[20] = target: Peroxisome proliferator-activated receptor delta (Homo sapiens) (UniProt Q03181); assay: qHTS assay for small molecule agonists of peroxisome proliferator-activated receptor delta signaling (AID 588534);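 also: 0% = DMSO basal wells and 100% = positive control agonist at 10 µM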
Method in brief: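 Cells carrying a PPAR-delta beta-lactamase reporter were treated with compounds for 18 h at 37 °C in agonist mode. CCF4 fluorescence was read after 2 h; EC50 and efficacy from Hill fits.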

Sequence of Vitamin D3 receptor (Homo sapiens) (P11473 whole entry, looked up): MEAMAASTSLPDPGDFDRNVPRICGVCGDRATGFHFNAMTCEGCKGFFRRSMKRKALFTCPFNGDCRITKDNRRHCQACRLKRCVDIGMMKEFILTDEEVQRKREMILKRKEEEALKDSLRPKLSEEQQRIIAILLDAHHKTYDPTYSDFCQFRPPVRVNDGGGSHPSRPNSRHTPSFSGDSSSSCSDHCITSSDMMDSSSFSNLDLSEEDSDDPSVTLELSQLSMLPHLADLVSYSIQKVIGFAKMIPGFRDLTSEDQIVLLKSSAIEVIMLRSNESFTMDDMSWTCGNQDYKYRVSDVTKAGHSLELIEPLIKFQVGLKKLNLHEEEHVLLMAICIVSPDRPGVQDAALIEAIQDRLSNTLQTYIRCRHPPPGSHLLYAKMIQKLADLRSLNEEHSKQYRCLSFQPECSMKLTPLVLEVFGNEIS
Sequence of Estrogen receptor (Homo sapiens) (P03372 whole entry, looked up): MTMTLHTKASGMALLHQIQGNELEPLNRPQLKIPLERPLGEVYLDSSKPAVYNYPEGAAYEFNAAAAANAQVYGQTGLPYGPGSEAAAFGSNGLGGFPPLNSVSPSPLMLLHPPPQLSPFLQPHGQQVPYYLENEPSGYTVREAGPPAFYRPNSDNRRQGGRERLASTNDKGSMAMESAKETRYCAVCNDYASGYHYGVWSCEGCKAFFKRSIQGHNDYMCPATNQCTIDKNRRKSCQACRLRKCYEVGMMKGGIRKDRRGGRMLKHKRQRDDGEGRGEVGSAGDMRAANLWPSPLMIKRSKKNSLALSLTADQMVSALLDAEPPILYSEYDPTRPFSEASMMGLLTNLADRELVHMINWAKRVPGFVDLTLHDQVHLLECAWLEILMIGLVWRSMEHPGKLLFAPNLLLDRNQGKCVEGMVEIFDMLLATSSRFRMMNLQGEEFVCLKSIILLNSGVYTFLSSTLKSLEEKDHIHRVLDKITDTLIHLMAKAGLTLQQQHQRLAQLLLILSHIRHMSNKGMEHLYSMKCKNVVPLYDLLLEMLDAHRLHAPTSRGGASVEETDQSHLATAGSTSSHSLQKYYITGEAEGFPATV
Sequence of Retinoic acid receptor RXR-alpha (Homo sapiens) (P19793 whole entry, looked up): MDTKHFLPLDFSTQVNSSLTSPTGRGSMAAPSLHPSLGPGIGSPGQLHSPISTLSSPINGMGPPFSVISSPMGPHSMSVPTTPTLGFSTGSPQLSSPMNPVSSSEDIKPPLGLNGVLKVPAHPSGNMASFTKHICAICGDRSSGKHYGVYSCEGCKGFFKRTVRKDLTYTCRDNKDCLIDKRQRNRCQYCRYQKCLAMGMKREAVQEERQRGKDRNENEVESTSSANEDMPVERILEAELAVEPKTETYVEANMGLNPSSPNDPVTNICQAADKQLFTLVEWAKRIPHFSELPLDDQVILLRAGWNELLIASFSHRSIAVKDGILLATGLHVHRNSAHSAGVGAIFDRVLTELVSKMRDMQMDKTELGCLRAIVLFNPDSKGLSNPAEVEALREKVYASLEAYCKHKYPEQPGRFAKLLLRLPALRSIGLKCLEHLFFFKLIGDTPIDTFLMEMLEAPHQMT
Sequence of Peroxisome proliferator-activated receptor gamma (Homo sapiens) (P37231 whole entry, looked up): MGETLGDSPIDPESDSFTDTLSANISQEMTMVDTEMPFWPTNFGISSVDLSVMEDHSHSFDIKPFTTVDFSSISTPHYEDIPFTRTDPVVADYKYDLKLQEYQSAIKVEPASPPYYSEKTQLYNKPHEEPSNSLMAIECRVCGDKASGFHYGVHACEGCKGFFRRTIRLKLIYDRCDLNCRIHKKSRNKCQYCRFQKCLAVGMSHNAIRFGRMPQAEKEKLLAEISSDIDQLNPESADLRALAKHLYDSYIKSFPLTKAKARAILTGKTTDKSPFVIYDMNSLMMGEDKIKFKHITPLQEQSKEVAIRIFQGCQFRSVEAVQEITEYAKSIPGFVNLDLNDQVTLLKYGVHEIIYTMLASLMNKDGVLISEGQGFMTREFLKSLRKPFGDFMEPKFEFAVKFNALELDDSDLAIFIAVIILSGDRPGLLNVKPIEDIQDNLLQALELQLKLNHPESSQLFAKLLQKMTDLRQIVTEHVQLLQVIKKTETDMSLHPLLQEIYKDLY
Sequence of Thyroid hormone receptor beta (Homo sapiens) (P10828 whole entry, looked up): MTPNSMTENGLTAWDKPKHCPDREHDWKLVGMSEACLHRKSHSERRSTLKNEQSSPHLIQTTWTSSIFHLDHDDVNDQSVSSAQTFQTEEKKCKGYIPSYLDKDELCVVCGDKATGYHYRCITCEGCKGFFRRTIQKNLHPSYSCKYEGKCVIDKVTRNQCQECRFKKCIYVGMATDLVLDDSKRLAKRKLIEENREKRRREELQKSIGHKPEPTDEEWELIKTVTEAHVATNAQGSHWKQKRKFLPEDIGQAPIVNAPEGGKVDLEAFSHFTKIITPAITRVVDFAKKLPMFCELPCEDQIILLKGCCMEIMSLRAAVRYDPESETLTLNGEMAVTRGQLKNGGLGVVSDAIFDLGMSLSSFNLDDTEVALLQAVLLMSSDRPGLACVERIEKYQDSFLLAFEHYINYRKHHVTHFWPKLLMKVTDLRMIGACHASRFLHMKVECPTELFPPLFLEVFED
Sequence of Nuclear receptor subfamily 1 group I member 2 (Rattus norvegicus) (Q9R1A7 whole entry, looked up): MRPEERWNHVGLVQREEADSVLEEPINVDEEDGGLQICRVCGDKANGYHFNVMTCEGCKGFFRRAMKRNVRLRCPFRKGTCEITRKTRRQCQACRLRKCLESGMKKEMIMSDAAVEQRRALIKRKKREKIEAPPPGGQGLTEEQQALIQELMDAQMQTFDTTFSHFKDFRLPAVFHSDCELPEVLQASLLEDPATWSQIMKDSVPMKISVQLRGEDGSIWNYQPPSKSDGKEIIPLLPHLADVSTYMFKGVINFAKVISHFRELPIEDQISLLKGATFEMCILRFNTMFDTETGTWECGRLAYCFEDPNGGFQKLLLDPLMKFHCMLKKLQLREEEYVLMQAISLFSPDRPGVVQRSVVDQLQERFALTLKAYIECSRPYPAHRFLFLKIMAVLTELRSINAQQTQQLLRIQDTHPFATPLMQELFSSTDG
Sequence of Peroxisome proliferator-activated receptor alpha (Homo sapiens) (Q07869 whole entry, looked up, the tested form may be a part): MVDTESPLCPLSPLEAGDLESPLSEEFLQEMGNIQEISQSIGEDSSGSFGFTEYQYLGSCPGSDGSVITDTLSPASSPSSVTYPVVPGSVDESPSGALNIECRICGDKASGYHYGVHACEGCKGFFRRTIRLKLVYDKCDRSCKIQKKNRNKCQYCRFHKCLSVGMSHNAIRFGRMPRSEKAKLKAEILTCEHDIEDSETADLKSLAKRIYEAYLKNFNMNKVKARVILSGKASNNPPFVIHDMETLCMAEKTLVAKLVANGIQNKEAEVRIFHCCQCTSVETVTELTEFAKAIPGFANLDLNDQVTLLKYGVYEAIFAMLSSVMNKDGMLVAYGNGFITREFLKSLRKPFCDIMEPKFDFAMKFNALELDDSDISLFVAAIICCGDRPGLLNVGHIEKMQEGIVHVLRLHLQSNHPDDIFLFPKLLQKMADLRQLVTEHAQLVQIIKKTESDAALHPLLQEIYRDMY
Sequence of Peroxisome proliferator-activated receptor delta (Homo sapiens) (Q03181 whole entry, looked up): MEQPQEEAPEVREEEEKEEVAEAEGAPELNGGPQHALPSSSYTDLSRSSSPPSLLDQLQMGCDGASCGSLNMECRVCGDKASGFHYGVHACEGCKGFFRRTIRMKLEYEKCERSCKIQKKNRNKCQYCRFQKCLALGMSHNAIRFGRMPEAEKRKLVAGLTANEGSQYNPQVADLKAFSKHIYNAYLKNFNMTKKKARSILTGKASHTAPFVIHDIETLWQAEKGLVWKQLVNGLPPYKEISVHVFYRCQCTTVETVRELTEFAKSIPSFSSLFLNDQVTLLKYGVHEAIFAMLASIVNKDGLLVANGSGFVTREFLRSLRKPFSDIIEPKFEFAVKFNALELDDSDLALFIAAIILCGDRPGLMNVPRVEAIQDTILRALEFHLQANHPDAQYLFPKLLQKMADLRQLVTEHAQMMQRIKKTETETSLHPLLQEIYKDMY
Sequence of Glucocorticoid receptor (Homo sapiens) (P04150 whole entry, looked up): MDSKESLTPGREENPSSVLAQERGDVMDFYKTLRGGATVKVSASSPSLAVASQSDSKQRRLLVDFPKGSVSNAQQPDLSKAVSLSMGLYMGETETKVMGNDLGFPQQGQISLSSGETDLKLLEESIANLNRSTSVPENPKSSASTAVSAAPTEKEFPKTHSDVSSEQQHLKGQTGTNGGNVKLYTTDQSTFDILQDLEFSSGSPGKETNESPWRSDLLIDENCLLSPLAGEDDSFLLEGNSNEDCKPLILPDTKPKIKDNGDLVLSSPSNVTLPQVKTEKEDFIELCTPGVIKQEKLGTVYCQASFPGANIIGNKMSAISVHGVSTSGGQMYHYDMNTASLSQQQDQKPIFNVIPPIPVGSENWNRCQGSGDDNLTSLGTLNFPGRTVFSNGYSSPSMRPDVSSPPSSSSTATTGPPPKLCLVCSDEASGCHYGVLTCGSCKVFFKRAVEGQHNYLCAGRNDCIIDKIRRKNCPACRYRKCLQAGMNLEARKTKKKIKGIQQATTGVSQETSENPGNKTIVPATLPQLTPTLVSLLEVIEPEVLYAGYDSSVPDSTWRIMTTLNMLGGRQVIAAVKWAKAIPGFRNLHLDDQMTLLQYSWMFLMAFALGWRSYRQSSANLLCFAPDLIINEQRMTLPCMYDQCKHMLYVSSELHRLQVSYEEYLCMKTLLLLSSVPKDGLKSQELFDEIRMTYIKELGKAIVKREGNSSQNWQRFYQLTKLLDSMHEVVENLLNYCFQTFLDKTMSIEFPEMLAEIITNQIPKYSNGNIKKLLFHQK

CCOP(=O)(OCC)SCCSCC
active: Potency [5] 44.7 µM
inactive: Potency [1] | Potency [2] | Potency [3] | Potency [4] | Potency [6] | max response [8] 3.44% | activation [9] 1.72% | activation [10] 0.345% | activation [11] 1.43% | max response [12] -1.58% | max response [13] 12.9% | max response [14] -2.44% | Potency [15] | max response [16] 3.51%
-5.85%: max response [7]

CCNc1nc(NCC)nc(SC)n1
-14%: max response [7]
inactive: Potency [1] | Potency [2] | activation [17] -3.89% | Potency [3] | Potency [4] | outcome [18] | Potency [5] | Potency [6] | max response [8] -3.26% | activation [9] -3.86% | activation [10] 0.586% | max response [12] 0.186% | Potency [19] | max response [13] 8.18% | max response [14] -5.22% | Potency [15] | max response [16] 1.83%

Brc1c(Br)c(Br)c(Br)c(Br)c1Br
inactive: Potency [1] | Potency [2] | activation [17] -0.0722% | outcome [20] | Potency [3] | Potency [5] | Potency [6] | max response [8] 0.275% | activation [9] 2.23% | activation [10] -0.808% | activation [11] 2.18% | max response [12] -0.494% | Potency [19] | max response [13] 3.38% | max response [14] -0.224% | Potency [15] | max response [16] 0.884%
-6.9%: max response [7]

CCN(CC)c1nc(C)cc(OP(=S)(OC)OC)n1
inactive: Potency [1] | Potency [2] | activation [17] 19.3% | Potency [3] | Potency [4] | outcome [18] | Potency [5] | Potency [6] | activation [9] 1.41% | activation [10] 0.586% | activation [11] 1.48% | max response [12] 3.1% | Potency [19] | max response [13] -9.93% | max response [14] -11.6% | Potency [15] | max response [16] -1.67%

CCCCC(C#N)(Cn1cncn1)c1ccc(Cl)cc1 (configuration not stated)
7.2% and 4.81%: max response [7]
inactive: Potency [1] | Potency [2] | activation [17] -4.2% and -7.49% | outcome [20] | Potency [3] | Potency [5] | Potency [6] | max response [8] 3.27% and 4.81% | activation [9] -3.98% | activation [11] -0.211% | max response [12] -2.63% and 1.11% | Potency [19] | max response [13] 0.943% and -1.27% | max response [14] -11.8% and -12.8% | Potency [15]

c1cc(OCC2CO2)cc(OCC2CO2)c1 (configuration not stated)
6.7%: max response [7]
active: Potency [1] 31.6 µM [inconclusive] | Potency [9] 25.1 µM
inactive: outcome [20] | Potency [3] | max response [8] 5.23% | Potency [19]
